AMA1-RON2 inh: qHTS for Inhibitors of AMA1-RON; Towards Development of Antimalarial Drug Lead: Primary Screen; Plasmodium falciparum AMA1 (3D7) - RON2 peptide interaction; AlphaScreen AMA1-biotinylated RON2 peptide binding; Potency, µM (highest dose often 58.2 µM), hits mostly inhibitors; 360,000 compounds, 0.2% hits; note: nearly all actives have a fitted effect of over 45% in size
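AMA1 (3D7) with his tag at 25 nM final met compounds first, then biotinylated RON2 peptide at 25 nM; detection used donor plus acceptor beads, 10 µg/mL apiece, read by AlphaScreen after 30 min at room temperature.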
Shiga inhibitor: A qHTS for Small Molecule Inhibitors of Shiga Toxin; Vero cells, Shiga toxin protein synthesis inhibition reporter; inhibition, % at 38.7 µM; 290,000 compounds, 9.2% hits; in the data active = inhibition mostly above about 28%, no sharp cut-off; inactive = mostly below about 43%
Pf growth 48h: Primary qHTS for delayed death inhibitors of the malarial parasite plastid, 48 hour incubation | P. falciparum luciferase growth in erythrocytes, 48 h | Potency, µM (series often up to 28.7 µM), most hits filed as inhibitors | 310,000 compounds, 5.9% hits | AID 504832, 2011
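Compounds are pin-transferred into medium, infected erythrocytes (2% hematocrit, 0.1% parasitemia final) are added, and plates sit one parasite generation at 37 C in 5% CO2. Detection reagent is then added and luminescence measured.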
SARS PLpro yeast-1: qHTS of Yeast-based Assay for SARS-CoV PLP | 330,000 compounds, 0.19% hits | Potency, µM (highest dose often 32.9 µM), hits mostly activators | S. cerevisiae expressing SARS-CoV PLpro, growth rescue | AID 485353, 2010; calls by dose curve; note: nearly all actives have a fitted effect of over 55% in size
CHX counter: Cycloheximide Counterscreen for Small Molecule Inhibitors of Shiga Toxin; 300,000 compounds, 12% hits; AID 2314, 2010; max response, %; cell reporter, cycloheximide protein synthesis inhibition counterscreen; in the data active = max response mostly above about 13%, no sharp cut-off; inactive = mostly below about 14%; note: read at 38.3 µM for the half of the compounds with a filed dose
Pf growth 96h: Primary qHTS for delayed death inhibitors of the malarial parasite plastid, 96 hour incubation; P. falciparum luciferase reporter growth, 96 h; Potency, µM (highest dose often 28.7 µM), most hits filed as inhibitors; 320,000 compounds, 6.9% hits
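Two parasite generations (96 h, 37 C, 5% CO2) of compound exposure in infected erythrocytes (0.05% parasitemia, 2% hematocrit). Luciferase-reporter P. falciparum; decreased luminescence indicates inhibited growth, aimed at apicoplast-acting delayed death.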
SARS PLpro yeast-2: qHTS of Yeast-based Assay for SARS-CoV PLP: Hit Validation; 1,000 compounds, 19% hits; calls only; AID 652038, 2013; yeast expressing SARS-CoV PLpro, growth phenotype rescue; shares compounds with SARS PLpro yeast-1; call rule not given here
Of the large screens only hits and unclear results are named; the others gave an inactive call (follow-up assays come after a bar, where shown). In the library only some 19% were active in any assay of this set; here they are far more common. Unless noted, calls come from the whole dose curve; as a rule, active = well fitted curve in the direction sought with a large enough effect; inconclusive = small, poorly fitted or top-dose-only effect, or another doubt; inactive = no such curve, though single readings can be large; an effect the other way counts as inactive or inconclusive.

C/C(=N\NC(=O)C1COc2ccccc2O1)c1ccc(C)o1 (stereo not drawn)	none (no result: Pf growth 48h)
O=C(O)COc1ccccc1/C=N/NC(=O)CNC(=O)c1ccco1	SARS PLpro yeast-1 0.398µM | SARS PLpro yeast-2 inactive
CC(C)NC(=S)N/N=C/c1cc(Br)ccc1O	Pf growth 48h 2.08µM, SARS PLpro yeast-1 inconclusive, Pf growth 96h 1.65µM | SARS PLpro yeast-2 active
Cc1ccc(C(=O)CNc2ccc(C)c(Cl)c2)cc1	SARS PLpro yeast-1 inconclusive, CHX counter 26.6 | SARS PLpro yeast-2 inconclusive
Cc1cc(C)c2nc(NNC(=O)c3ccc(S(=O)(=O)N4CCc5ccccc5C4)cc3)sc2c1	Pf growth 48h 2.33µM, SARS PLpro yeast-1 5.62µM, Pf growth 96h 3.7µM | SARS PLpro yeast-2 inconclusive
CCCN(CC(=O)Nc1ccccc1OC)C(=O)CC1CCCC1	Pf growth 48h inconclusive (no result: Shiga inhibitor, CHX counter)
Cc1ccccc1NC(=S)N/N=C/C(C)c1ccccc1 (stereo not drawn)	Pf growth 48h inconclusive, Pf growth 96h inconclusive
COc1ccc(Cl)cc1NC(=O)COC(=O)/C=C/c1c(C)nn(C2CCS(=O)(=O)C2)c1Cl (stereo not drawn)	Pf growth 48h inconclusive, SARS PLpro yeast-1 inconclusive, Pf growth 96h inconclusive | SARS PLpro yeast-2 inactive
CCOC(=O)N1CCN(C(=O)CSCC(=O)Nc2nc(-c3ccc(Cl)s3)cs2)CC1	Pf growth 48h inconclusive, SARS PLpro yeast-1 12.6µM, CHX counter 13.7, Pf growth 96h inconclusive | SARS PLpro yeast-2 inconclusive
CN(C)S(=O)(=O)N1CCC(Oc2ccc(C(=O)NCc3cnn(C)c3)cc2)CC1	Pf growth 96h inconclusive
Brc1cc2[nH]cnc2c2ccccc12	Pf growth 48h inconclusive (no result: Pf growth 96h)
Cc1cccc(NC(=O)CSc2ncnc3nc[nH]c23)c1	none
CCC(Sc1ccc2nnc(-c3ccc(OC)c(OC)c3)n2n1)C(=O)O (stereo not drawn)	Pf growth 96h inconclusive (no result: Pf growth 48h)
O=C(O)COC(=O)Cc1ccccc1Nc1c(Cl)cccc1Cl	Pf growth 48h inconclusive, Pf growth 96h inconclusive
C[C@@H]1CN([C@@H](C)CO)C(=O)CCCn2nncc2CO[C@@H]1CN(C)S(=O)(=O)c1ccc2c(c1)OCCCO2	none (no result: Shiga inhibitor, Pf growth 48h, SARS PLpro yeast-1, CHX counter, Pf growth 96h)
O=C1CNCc2[nH]c3ccccc3c2N1c1ccccc1	none (no result: Pf growth 96h)
COc1cccc(OCCSc2nc(N)cc(N)n2)c1	CHX counter 38.1 (no result: Pf growth 48h, SARS PLpro yeast-1) | SARS PLpro yeast-2 inactive
COC(=O)Cc1c[nH]c2cccc(OCC(O)CN(Cc3ccccc3)C(C)C)c12 (stereo not drawn)	Pf growth 48h inconclusive, SARS PLpro yeast-1 inconclusive, Pf growth 96h inconclusive | SARS PLpro yeast-2 inactive
CCOC(=O)C(=CNc1ccc(Oc2cncc(Cl)c2)nc1)C(=O)OCC	none
CCOC(=O)C1CCN(C(=O)CN(c2cc(Cl)ccc2OC)S(=O)(=O)c2ccccc2)CC1	Pf growth 48h 14.7µM, SARS PLpro yeast-1 inconclusive, Pf growth 96h inconclusive | SARS PLpro yeast-2 inactive
CCCCCN(C(=O)NC(=O)Nc1ccc(C)cc1)S(=O)(=O)c1ccccc1	SARS PLpro yeast-1 3.16µM, CHX counter 19.8 | SARS PLpro yeast-2 inactive
O=C1c2ccccc2NC(c2cn[nH]c2-c2ccc(Cl)cc2)N1O (stereo not drawn)	Pf growth 48h inconclusive, SARS PLpro yeast-1 7.94µM | SARS PLpro yeast-2 inconclusive
CNC(=O)NC1CCCc2ccccc21 (stereo not drawn)	AMA1-RON2 inh inconclusive, SARS PLpro yeast-1 inconclusive | SARS PLpro yeast-2 inactive
Cc1cc(C(=O)N/N=C/c2cc(N=Nc3ccccc3)ccc2O)n[nH]1	Pf growth 48h inconclusive, SARS PLpro yeast-1 7.94µM, CHX counter 16.7, Pf growth 96h inconclusive | SARS PLpro yeast-2 inactive
CCC1(CC)C(=O)N(C)C(=O)NC1=Nc1ccc(OC)cc1	SARS PLpro yeast-1 1.78µM (no result: Pf growth 96h) | SARS PLpro yeast-2 inactive
c1ccc(N2CCN(CCc3nnc4n3CCCCC4)CC2)cc1	SARS PLpro yeast-1 inconclusive (no result: Pf growth 96h) | SARS PLpro yeast-2 inactive
CC(=O)c1ccc(N(C)C)cc1	SARS PLpro yeast-1 2.82µM (no result: Pf growth 48h) | SARS PLpro yeast-2 inactive
N#C/C(=C\C=C\c1ccccc1[N+](=O)[O-])C(=O)NC1CCCCC1	Pf growth 48h inconclusive, SARS PLpro yeast-1 inconclusive, Pf growth 96h inconclusive | SARS PLpro yeast-2 inactive
O=C(N/N=C/c1ccccn1)c1ccc(Br)cc1	Shiga inhibitor 121.9, Pf growth 48h inconclusive, SARS PLpro yeast-1 inconclusive, CHX counter 66.9, Pf growth 96h inconclusive | SARS PLpro yeast-2 inconclusive
O=C(O)c1cccc(NC(=S)N/N=C/c2ccccn2)c1	Shiga inhibitor 131.1, SARS PLpro yeast-1 5.01µM, CHX counter 50.7, Pf growth 96h inconclusive | SARS PLpro yeast-2 active
C=CCc1cc(OC)ccc1OCCN(C)Cc1ccccc1	AMA1-RON2 inh inconclusive, SARS PLpro yeast-1 inconclusive | SARS PLpro yeast-2 inactive
CC(C)NC(=O)CN1C(=O)NC(CCc2ccccc2)C1=O (stereo not drawn)	SARS PLpro yeast-1 3.55µM, Pf growth 96h inconclusive | SARS PLpro yeast-2 inactive
CCOc1cc(CNCCc2ccccc2)ccc1OCC(=O)NC(C)(C)C	Pf growth 48h inconclusive, SARS PLpro yeast-1 17.8µM | SARS PLpro yeast-2 inactive
O=C(CS(=O)(=O)c1ccccc1)Nc1ccc(N2CCOCC2)cc1	none
O=C(CSc1nnc(-c2cccc(F)c2)o1)N1CCOCC1	none
COc1cc(Cl)ccc1OC1(C)CCN(Cc2ccc(SC)cc2)C1 (stereo not drawn)	none (no result: Shiga inhibitor, Pf growth 48h, SARS PLpro yeast-1, CHX counter, Pf growth 96h)
COc1ccc(C(C)=O)cc1COC(=O)C1CCN(C(=O)c2ccc(Cl)cc2)CC1	none (no result: Shiga inhibitor, Pf growth 48h, CHX counter, Pf growth 96h)
O=C1c2ccccc2NC(c2cn[nH]c2-c2ccccc2)N1O (stereo not drawn)	SARS PLpro yeast-1 inconclusive | SARS PLpro yeast-2 inactive
Cc1cc(C)c2sc(NNC(=O)c3ccc(S(=O)(=O)N4CCc5ccccc5C4)cc3)nc2c1	Pf growth 48h inconclusive, SARS PLpro yeast-1 7.94µM, Pf growth 96h 11.7µM | SARS PLpro yeast-2 active
COc1ccccc1CC(=O)N1CCN(c2cccc(Cl)c2)CC1	none
COc1ccc(C2(CNC(=O)c3cccc([N+](=O)[O-])c3)CCOCC2)cc1OC	none
CN(C)c1ccc(-c2nn3c(-c4ccccc4Cl)nnc3s2)cc1	Pf growth 48h inconclusive (no result: Pf growth 96h)
O=C(Cn1cnc2c(nnn2Cc2ccccc2F)c1=O)NCC1CCCO1 (stereo not drawn)	SARS PLpro yeast-1 inconclusive | SARS PLpro yeast-2 inactive
Cc1ccc(C2(C)NC(=O)N(CC(=O)NCc3cccs3)C2=O)cc1 (stereo not drawn)	SARS PLpro yeast-1 inconclusive | SARS PLpro yeast-2 inactive
CCN1C(=O)CC(NCc2ccc(S(N)(=O)=O)cc2)C1=O (stereo not drawn)	none
COc1ccccc1CCC(=O)NCCCn1ccc2ccccc21	Pf growth 48h inconclusive
Cc1c(C)c2ccc(OCC(=O)N3CCN(C(=O)C4COc5ccccc5O4)CC3)cc2oc1=O (stereo not drawn)	Pf growth 96h inconclusive

From PubChem
